Shown are actives, neighbours in structure and some others; about 3.3% of the full set was active somewhere.
NOD2 RIPK2 PPI: inhibitors of human NOD2-RIPK2 interaction | inhibition, % at 4.98 µM | O43353 | 360,000 tested, 0.38% active | AID 624267 | CHO BLA complementation NOD2-RIPK2, CCF4 ratio; in the data active = inhibition above about 21%;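 note: 0% = vehicle only and 100% = reference blocker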
Target sequence (O43353 whole entry, looked up): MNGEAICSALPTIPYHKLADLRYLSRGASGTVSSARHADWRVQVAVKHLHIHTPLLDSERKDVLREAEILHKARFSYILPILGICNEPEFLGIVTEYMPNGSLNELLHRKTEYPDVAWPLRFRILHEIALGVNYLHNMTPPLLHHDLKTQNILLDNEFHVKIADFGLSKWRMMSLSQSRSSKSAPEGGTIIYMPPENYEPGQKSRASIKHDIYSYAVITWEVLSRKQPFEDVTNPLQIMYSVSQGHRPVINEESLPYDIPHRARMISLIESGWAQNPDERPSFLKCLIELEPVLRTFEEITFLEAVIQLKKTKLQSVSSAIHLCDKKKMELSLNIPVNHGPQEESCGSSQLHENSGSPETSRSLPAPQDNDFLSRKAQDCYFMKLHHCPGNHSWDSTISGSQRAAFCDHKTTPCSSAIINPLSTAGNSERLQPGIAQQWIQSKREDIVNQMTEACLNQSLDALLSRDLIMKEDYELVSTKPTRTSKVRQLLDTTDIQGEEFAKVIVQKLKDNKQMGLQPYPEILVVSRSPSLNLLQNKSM
TLR9-MyD88 inh: TLR9-MyD88 interaction inhibition; 340,000 tested, 0.21% active; AID 504734; inhibition, % at 4.98 µM; CHO BLA complementation TLR9-MyD88, CCF4 FRET ratio; Q9NR96+Q99836;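 active = inhibition above the mean over all tested compounds plus 3 SD, cut at about 21% in these data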;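 note: 0% = DMSO only wells and 100% = clavulanate BLA inhibitor control wells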
PRMT1 FP inh: PRMT1 (human) inhibition, primary screen; Q99873; recombinant PRMT1, activity-based probe fluorescence polarization; inhibition, % at 2.79 µM; 370,000 tested, 1.3% active; AID 652257;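 active = inhibition above about 21% made by adding two undisclosed values, limit read from the data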
ABHD5-PLIN5 inh: ABHD5-PLIN5 protein interaction inhibition | Q00G26+Q8WTS1 | Split G. princeps luciferase complementation, luminescence, 4 h | AID 602281 | 360,000 tested, 0.78% active | inhibition, % at 4 µM;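 active = inhibition above the mean inhibition across every tested compound plus 3 SD, cut at about 22% in these data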;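 note: 0% = DMSO only wells and the 100% control is not disclosed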
rCAG RNA binder: binds r(CAG) RNA repeats; r(CAG) RNA repeat, TO-PRO-1 dye displacement fluorescence; inhibition, % at 3 µM; 370,000 tested, 1.3% active;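 active = inhibition above the plate cutoff, the mean of all test compounds on that plate plus 3 SD, cut at about 35% in these data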;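 note: 0% = DMSO alone and 100% = 100 µM mitoxantrone as full dye displacement; higher means more dye released from RNA so lower well fluorescence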
TLR4-MyD88 BLA: TLR4-MyD88 interaction inhibition in cells. O00206+Q99836. HeLa CL3-4 TLR4/MyD88 BLA complementation, FRET ratio. inhibition, % at 8.4 µM. 200,000 tested, 0.18% active. AID 861; in the data active = inhibition above about 25%;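 note: 0% = vehicle and 100% = reference inhibitor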
PRMT1 inh conf: PRMT1 (human) inhibition, FP confirmation; shares compounds with PRMT1 FP inh; 3,300 tested, 42% active; recombinant His-PRMT1, activity-based probe fluorescence polarization; inhibition, % at 2.79 µM;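 active = mean inhibition across replicates above the hit cutoff derived for the earlier primary screen, cut at about 22% in these data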
Numbers without * were called inactive; . = not tested or not shown.

SMILES	NOD2 RIPK2 PPI	TLR9-MyD88 inh	PRMT1 FP inh	ABHD5-PLIN5 inh	rCAG RNA binder	TLR4-MyD88 BLA	PRMT1 inh conf
O=C(Nc1ccc(Cl)cc1)C(Cl)C(=O)c1ccccc1 (stereo not given)	2	5	77*	16	6	.	78*
CCC1CCCCN1S(=O)(=O)c1ccc(NC(=O)c2cccs2)cc1 (stereo not given)	-7	2	3	-3	8	8	.
COc1ccc(N2CCN(c3ccc(NC(=O)NN)cc3)CC2)cc1	-3	3	-5	4	0	.	.
CC(=O)Nc1ccc(SC(C)C(=O)NC(N)=O)cc1 (stereo not given)	-12	2	39*	-3	1	-6	31*
Cn1c(SCCC#N)nnc1-c1ccc(F)cc1	0	-13	.	5	.	-7	.
Cc1ccc(CN(Cc2ccccc2)C(=S)NCC(=O)NCc2cccnc2)o1	3	2	33*	1	1	6	3
O=C(NCc1ccco1)c1ccc(COCC(F)(F)F)cc1	-2	7	2	1	0	-7	.
Cc1ccc(S(=O)(=O)N2[C@@H](c3ccc(Br)cc3)C(C(=O)O)=CC[C@H]2c2cccc(C)c2)cc1	-15	-2	1	1	5	.	.
CC(C)N(C(=O)c1nn(C)c2c1CSc1ccccc1-2)C1CCCCC1	-12	-9	39*	2	-1	.	14
O=C(CSCc1ccco1)c1cccs1	-5	3	25*	-4	8	-2	70*
COc1ccccc1/C=C/C(=O)OCC(=O)Nc1c(C)nn(-c2ccccc2)c1C	-10	1	0	5	1	.	.
O=C(O)C1=C[C@H](c2ccc(F)cc2)C[C@H](OCCCCO)O1	-17	-5	2	2	1	.	.
CCc1c(O)nc(SCC(=O)Nc2ccccc2C)n(-c2ccc(C)cc2)c1=O	-13	-4	30*	-3	7	.	13
CCOC(=O)c1ncccc1NC(=O)CC(=O)Nc1cccnc1C(=O)OCC	-12	.	6	-2	-6	.	.
CN(C)c1nc(NCc2ccccc2)nc(N/N=C/c2ccc(Cl)cc2Cl)n1	-8	-5	1	-6	1	2	.
COc1ccc(COC(=O)C2CCN(C(=O)c3ccc(Cl)cc3)CC2)cc1F	9	-1	-1	1	-2	.	.
Brc1ccc(-c2csc3[n+]2CCCCC3)cc1	-6	0	28*	-2	3	3	1
Cc1ccsc1C(=O)NCCc1ccc(S(N)(=O)=O)cc1	3	-2	0	-2	-1	.	.
O=S(=O)(CS(=O)(=O)c1ccccc1)c1ccccc1	-15	-4	-2	2	2	.	.
Cc1cccc(N2C(=O)C(Cl)=C(N3CCOCC3)C2=O)c1	-14	-11	28*	3	-1	.	1
O=S(NC1CCCCC1)C12CC3CC(CC(C3)C1)C2 (stereo not given)	-3	-6	100*	-7	-1	-2	-2
CC(=NNC(=S)N1CCCCCC1)c1cccc2cccnc12	-9	7	26*	-16	1	.	9
CC(=O)c1c(N2CCN(C)CC2)nc(=S)n(Cc2ccccc2)c1C	-10	-9	39*	-5	-2	0	-5
OC(c1ccccc1)(c1ccccc1)C1CCN(CCCOc2cccc(C(F)(F)F)c2)CC1	.	.	-3	.	1	.	.
C=C(C)CSc1nnc([C@@H](NC(=O)OC(C)(C)C)C(C)CC)o1 (stereo not given in full)	3	-6	-3	2	-3	-2	.
Cn1c(O)c(C2=c3ccccc3=NC2=O)[nH]c1=S	3	6	-1	0	1	4	.
